Data on nine compounds can be found in PubChem BioAssay (NCI).

The panel holds about 79,000 compounds, 15% with a hit somewhere; the sample as a whole holds those more often. Values without a mark were called inactive. Calls of active or inactive are those of the source. No stated cut-off is given here; in the data, active means growth inhibition above about 70%; inactive means the rest.

The nature of assay [1]: NCI Yeast Anticancer Drug Screen. Data for the rad50 strain (AID 155).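 Further: 0% = growth of vehicle-only cultures of the same strain.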 The note with it: S. cerevisiae rad50 strain growth inhibition, stronger effect = higher value. In outline:
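Cells are treated with compound, grown, and their growth is then scored against vehicle-only cultures of the same repair-deficient yeast strain.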

Assay [2] can be described thus: NCI Yeast Anticancer Drug Screen. Data for the mec2-1 strain (AID 157). The note with it: S. cerevisiae mec2-1 strain, stronger effect = higher value. Summed up:
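Vehicle-treated cultures served as reference for growth inhibition of compound-exposed mec2-1 yeast.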

Assay [3] in a line: NCI Yeast Anticancer Drug Screen. Data for the sgs1 mgt1 strain (AID 161).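 Further: 0% = growth of cultures given vehicle only.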 The note with it: S. cerevisiae sgs1 mgt1 strain, stronger effect = higher value. In outline:
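Inhibition of yeast growth, normalised to vehicle-treated controls, is reported for a strain bearing genetic alterations in DNA damage repair.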

A short description of assay [4]: NCI Yeast Anticancer Drug Screen. Data for the cln2 rad14 strain (AID 165).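 Further: 0% = growth equal to vehicle treated cultures.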 The note with it: S. cerevisiae cln2 rad14 strain, stronger effect = higher value. In outline: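 Each compound was tested on cln2 rad14 yeast. Inhibition of growth was calculated against vehicle-exposed controls.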
Assay [5] is described as follows: NCI Yeast Anticancer Drug Screen. Data for the bub3 strain (AID 167). The note with it: S. cerevisiae bub3 mutant strain, stronger effect = higher value. Summed up: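 Part of a panel of yeast mutants defective in DNA damage repair or cell cycle regulation. Each strain is grown with compound, and inhibition is calculated relative to solvent-treated cultures.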
The nature of assay [6]: NCI Yeast Anticancer Drug Screen. Data for the mlh1 rad18 strain (AID 175). The note with it: S. cerevisiae mlh1 rad18 strain growth inhibition, stronger effect = higher value. Summed up: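 Vehicle-treated cultures served as the reference for growth inhibition in a yeast strain carrying DNA damage repair alterations exposed to each compound.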
Setting [7] is: at 5.0 µM (retest, dose inferred, filed as 0.5).
[8] abbreviates: at 50.0 µM (retest, dose inferred, filed as 5.0).

As to `CCC(C)(C)c1ccc(OP(=S)(S)Oc2ccc(C(C)(C)CC)cc2)cc1`, the growth inhibition is -1% in assay [1] (setting [7]); 92% (active) in assay [1] (setting [8]); 88.5% (active) in assay [1] (at 50.0 µM); 3% in assay [2] (setting [7]); 96% (active) in assay [2] (setting [8]); 68.7% in assay [2] (at 50.0 µM). Further, the growth inhibition was -7% in assay [3] (setting [7]); 95% (active) in assay [3] (setting [8]); 94.9% (active) in assay [3] (at 50.0 µM); 4% in assay [4] (setting [7]); 90% (active) in assay [4] (setting [8]); 90.7% (active) in assay [4] (at 50.0 µM). Besides, the growth inhibition in assay [5] (setting [7]) was -1%; in assay [5] (setting [8]), 94% (active); in assay [5] (at 50.0 µM), 31.5%; in assay [6] (setting [7]), -4%; in assay [6] (setting [8]), 95% (active); in assay [6] (at 50.0 µM), 90.5% (active).
Regarding `C[C@H]1C/C=C/[C@H]2[C@@H]3O[C@]3(C)[C@@H](C)[C@H]3[C@H](Cc4ccccc4)NC(=O)[C@]32OC(=O)O/C=C/[C@@](C)(O)C1=O`, the growth inhibition in assay [1] (setting [7]) was 21%; in assay [1] (setting [8]), 30%; in assay [1] (at 50.0 µM), 72.7% (active); in assay [2] (setting [7]), 19%; in assay [2] (setting [8]), 53%; in assay [2] (at 50.0 µM), 91.3% (active). Also, the growth inhibition in assay [3] (setting [7]) is 19%; in assay [3] (setting [8]) it was 14%; in assay [3] (at 50.0 µM), 32.7%; in assay [4] (setting [7]), 25%; in assay [4] (setting [8]), 36%; in assay [4] (at 50.0 µM), 67.3%. Further, the growth inhibition is 28% in assay [5] (setting [7]); 48% in assay [5] (setting [8]); 83.2% (active) in assay [5] (at 50.0 µM); 17% in assay [6] (setting [7]); 46% in assay [6] (setting [8]); 81.8% (active) in assay [6] (at 50.0 µM).
Turning to `CCCCCCCCCCCCN=C(N)N`, the growth inhibition is 80% (active) in assay [1] (setting [7]); 98% (active) in assay [1] (setting [8]); 99.1% (active) in assay [1] (at 50.0 µM); 72% (active) in assay [2] (setting [7]); 99% (active) in assay [2] (setting [8]); 99.3% (active) in assay [2] (at 50.0 µM). The growth inhibition in assay [3] (setting [7]) was 87% (active); in assay [3] (setting [8]), 99% (active); in assay [3] (at 50.0 µM), 99% (active); in assay [4] (setting [7]), 59%; in assay [4] (setting [8]), 98% (active); in assay [4] (at 50.0 µM), 98.5% (active). The growth inhibition is 96% (active) in assay [5] (setting [7]); 99% (active) in assay [5] (setting [8]); 99.4% (active) in assay [5] (at 50.0 µM); 71% (active) in assay [6] (setting [7]); 98% (active) in assay [6] (setting [8]); 98.4% (active) in assay [6] (at 50.0 µM).
In the case of `COc1cc(C=Nc2cc(Br)c(OC)c(Br)c2)ccc1N(CCCl)CCCl`, the growth inhibition is 1% in assay [1] (setting [7]); 73% (active) in assay [1] (setting [8]); 84.5% (active) in assay [1] (at 50.0 µM); -12% in assay [2] (setting [7]); 79% (active) in assay [2] (setting [8]); 31.4% in assay [2] (at 50.0 µM). Also, the growth inhibition was -1% in assay [3] (setting [7]); 45% in assay [3] (setting [8]); 76.2% (active) in assay [3] (at 50.0 µM); 1% in assay [4] (setting [7]); 46% in assay [4] (setting [8]); 55.7% in assay [4] (at 50.0 µM). In addition, the growth inhibition was -8% in assay [5] (setting [7]); -3% in assay [5] (setting [8]); -1.45% in assay [5] (at 50.0 µM); 54% in assay [6] (setting [7]); 95% (active) in assay [6] (setting [8]); 83.2% (active) in assay [6] (at 50.0 µM).
`Cl[C](Cl)(Cl)[Hg][c]1ccccc1`: the growth inhibition is 99% (active) in assay [1] (setting [7]); 99% (active) in assay [1] (setting [8]); 88% (active) in assay [1] (at 50.0 µM); 100% (active) in assay [2] (setting [7]); 99% (active) in assay [2] (setting [8]); 93.8% (active) in assay [2] (at 50.0 µM). The growth inhibition in assay [3] (setting [7]) was 100% (active); in assay [3] (setting [8]) it was 99% (active); in assay [3] (at 50.0 µM), 92.7% (active); in assay [4] (setting [7]), 99% (active); in assay [4] (setting [8]), 99% (active); in assay [4] (at 50.0 µM), 91.7% (active). For the same compound, the growth inhibition in assay [5] (setting [7]) was 99% (active); in assay [5] (setting [8]), 99% (active); in assay [5] (at 50.0 µM), 91.8% (active); in assay [6] (setting [7]), 99% (active); in assay [6] (setting [8]), 99% (active); in assay [6] (at 50.0 µM), 91.5% (active).
In the case of `COc1c(O)c2c(c3cc(C(=O)N4CCc5c4c(O)c(OC)c4[nH]c(C(=O)N6CC7CC78C6=CC(=O)c6[nH]cc(C)c68)cc54)[nH]c13)CCN2C(N)=O` (configuration not stated), the growth inhibition in assay [1] (setting [7]) was 97% (active); in assay [1] (setting [8]), 97% (active); in assay [1] (at 50.0 µM) it was 89.8% (active); in assay [2] (setting [7]), 98% (active); in assay [2] (setting [8]), 98% (active); in assay [2] (at 50.0 µM), 93% (active). Also, the growth inhibition in assay [3] (setting [7]) was 96% (active); in assay [3] (setting [8]), 96% (active); in assay [3] (at 50.0 µM) it was 90.5% (active); in assay [4] (setting [7]), 95% (active); in assay [4] (setting [8]), 95% (active); in assay [4] (at 50.0 µM) it was 89% (active). For the same compound, the growth inhibition in assay [5] (setting [7]) was 94% (active); in assay [5] (setting [8]) it was 96% (active); in assay [5] (at 50.0 µM), 91% (active); in assay [6] (setting [7]) it was 98% (active); in assay [6] (setting [8]), 97% (active); in assay [6] (at 50.0 µM), 89.5% (active).
As for `CCNC(C)(C)C(SS)c1ccc(Br)cc1` (configuration not stated), the growth inhibition in assay [1] (setting [7]) was 6%; in assay [1] (setting [8]), 10%; in assay [1] (at 50.0 µM) it was 66.3%; in assay [2] (setting [7]), 2%; in assay [2] (setting [8]), -3%; in assay [2] (at 50.0 µM) it was 57.1%. Besides, the growth inhibition in assay [3] (setting [7]) is -3%; in assay [3] (setting [8]), 18%; in assay [3] (at 50.0 µM) it was 73.8% (active); in assay [4] (setting [7]), 25%; in assay [4] (setting [8]), 33%; in assay [4] (at 50.0 µM), 34.9%. The growth inhibition in assay [5] (setting [7]) is -15%; in assay [5] (setting [8]), 17%; in assay [5] (at 50.0 µM), 84.8% (active); in assay [6] (setting [7]), -21%; in assay [6] (setting [8]) it was 20%; in assay [6] (at 50.0 µM), 78.6% (active).
With `CCN(CC)CC(=O)O[C@]1(CC)C(=O)OCc2c1cc1n(c2=O)Cc2cc3ccccc3nc2-1`, the growth inhibition was 93% (active) in assay [1] (setting [7]); 97% (active) in assay [1] (setting [8]); 83.2% (active) in assay [1] (at 50.0 µM); 58% in assay [2] (setting [7]); 98% (active) in assay [2] (setting [8]); 87% (active) in assay [2] (at 50.0 µM). For the same compound, the growth inhibition in assay [3] (setting [7]) is 45%; in assay [3] (setting [8]), 97% (active); in assay [3] (at 50.0 µM), 85.1% (active); in assay [4] (setting [7]), 44%; in assay [4] (setting [8]), 93% (active); in assay [4] (at 50.0 µM), 62.5%. Further, the growth inhibition was 43% in assay [5] (setting [7]); 97% (active) in assay [5] (setting [8]); 81.5% (active) in assay [5] (at 50.0 µM); 91% (active) in assay [6] (setting [7]); 96% (active) in assay [6] (setting [8]); 85.6% (active) in assay [6] (at 50.0 µM).
With `CC1CCC2(OC1)OC1CC3C4CC=C5CC(OC6OC(CO)C(OC7OC(C)C(OC8OC(C)C(O)C(O)C8O)C(O)C7O)C(O)C6OC6OC(C)C(O)C(O)C6O)CCC5(C)C4CCC3(C)C1C2C` (configuration not stated), the growth inhibition is 100% (active) in assay [1] (setting [7]); 94% (active) in assay [1] (setting [8]); 87.3% (active) in assay [1] (at 50.0 µM); 99% (active) in assay [2] (setting [7]); 96% (active) in assay [2] (setting [8]); 81.5% (active) in assay [2] (at 50.0 µM). In addition, the growth inhibition in assay [3] (setting [7]) is 99% (active); in assay [3] (setting [8]) it was 95% (active); in assay [3] (at 50.0 µM), 84% (active); in assay [4] (setting [7]), 99% (active); in assay [4] (setting [8]), 95% (active); in assay [4] (at 50.0 µM), 86.7% (active). In addition, the growth inhibition is 99% (active) in assay [5] (setting [7]); 95% (active) in assay [5] (setting [8]); 89.2% (active) in assay [5] (at 50.0 µM); 98% (active) in assay [6] (setting [7]); 91% (active) in assay [6] (setting [8]); 86.5% (active) in assay [6] (at 50.0 µM).
